Our source for the max response and Potency values is PubChem BioAssay (NCATS).

Where “and” joins values, the source holds several entries; their conditions need not be identical. Equal entries are not always repeated. Records with an inconclusive call do not appear. Unmarked numbers belong to inactive results. Calls of active or inactive are those of the source. Calls follow the shape of the dose curve; as a rule, active = well fitted curve in the direction sought with a large enough effect; inconclusive = small, poorly fitted or top-dose-only effect, or another doubt; inactive = no such curve, though single readings can be large; an effect the other way counts as inactive or inconclusive.

Assay [1] can be described thus: qHTS Assay for Identifying Gametocytocidal Compounds (AID 743244). Also: potency is read from the fitted curve at half-maximal effect.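 As to max response: % is scaled to controls: 0 for no effect and ±100 for the full control effect; actives lower the fluorescent signal which means gametocytes are killed.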 The following applies: P. falciparum 3D7 stage III-V gametocytes, alamarBlue, 72 h; max response: stronger effect = lower value. Put shortly:
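Compounds are pinned into medium, gametocytes (stage III–V, 3D7, 20,000 cells/well) added, and plates held 72 h at 37 °C in 5% CO2. AlamarBlue follows for 24 h before fluorescence reading.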

A further assay concerns KB-3-1. As to the kind of experiment: Cytotoxic Profiling of Annotated Libraries Using Quantitative High-Throughput Screening (AID 1296008). Also: nearly all actives have a fitted effect of over 60% in size. Also: potency is read from the fitted curve at half-maximal effect. As to max response: % is scaled to controls: 0 for no effect and ±100 for the full control effect. The conditions noted are these: Five cell lines viability, CellTiter-Glo ATP luminescence, 48-72 h; max response: stronger effect = lower value. Summed up: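 Compounds were pin-transferred onto cells and incubated 48 or 72 hr at 37 degree Celsius, 95% humidity. CellTiter-Glo was added, plates sat 10 min at room temperature, then ATP-coupled luminescence was imaged as the viability read-out.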

In a further assay the test system is astro. In words: Drug repurposing screens with cells derived from glioblastoma tumor samples (AID 1345199). Also: nearly all actives have a fitted effect of over 40% in size. Also: potency is read from the fitted curve at half-maximal effect. The conditions noted are these: viability, ATP luminescence, 48 h; series mostly up to 45.9 µM. Summed up: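 Four patient lines of CD133+ GBM neurospheres were screened at several concentrations; hits were retested in those lines plus three slower-growing GBM lines, using 48-hour treatment and ATP-based viability.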

Assay [2] in a line: P-glycoprotein substrates identified in KB-8-5-11 adenocarcinoma cell line, qHTS therapeutic library screen (AID 1346987). Also: nearly all actives have a fitted effect of over 65% in size. Also: potency is read from the fitted curve at half-maximal effect. Put shortly: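 P-gp-mediated resistance screen: KB-8-5-11 cells treated 72 h with compounds in dose-response. CellTiter-Glo viability.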
The target of assay [3] is Glutathione peroxidase 1 (Homo sapiens) (UniProt P07203). In words: Primary qHTS Assay for Inhibitors of Recombinant Selenoprotein Glutathione Peroxidase 1 (GPX1) (AID 1845191). Also: % is scaled to controls: 0 for no effect and ±100 for the full control effect; nearly all actives have a fitted effect of over 65% in size. Summed up: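 Recombinant GPX1 (10 nM final) was preincubated with compound for 30 min at room temperature, then reacted with 1 mM GSH, 0.5 mM CHP, 0.5 mM NADPH and 100 nM glutathione reductase; NADPH fluorescence (340/450 nm) was read at 0 and 15 min.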
Sequence of Glutathione peroxidase 1 (Homo sapiens) (P07203 whole entry, looked up): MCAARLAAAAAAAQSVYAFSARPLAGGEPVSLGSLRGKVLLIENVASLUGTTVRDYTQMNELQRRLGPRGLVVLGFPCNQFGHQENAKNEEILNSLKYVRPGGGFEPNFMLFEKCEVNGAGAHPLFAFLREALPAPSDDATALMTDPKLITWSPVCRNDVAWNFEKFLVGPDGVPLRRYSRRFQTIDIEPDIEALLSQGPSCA

In assay [4] the target is Phospholipid hydroperoxide glutathione peroxidase GPX4 (Homo sapiens) (UniProt P36969). As to the kind of experiment: Primary qHTS Assay for Inhibitors of Recombinant Selenoprotein Glutathione Peroxidase 4 (GPX4) (AID 1845192). Also: nearly all actives have a fitted effect of over 65% in size. Summed up: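 GR-coupled readout: 100 nM GR, 1 mM GSH, 0.5 mM NADPH; NADPH fluorescence (ex 340/em 450 nm) read at t=0 and after 15 min RT. GPX4 200 nM, preincubated 30 min with compound; substrate 0.5 mM CHP.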
Sequence of Phospholipid hydroperoxide glutathione peroxidase GPX4 (Homo sapiens) (P36969 whole entry, looked up): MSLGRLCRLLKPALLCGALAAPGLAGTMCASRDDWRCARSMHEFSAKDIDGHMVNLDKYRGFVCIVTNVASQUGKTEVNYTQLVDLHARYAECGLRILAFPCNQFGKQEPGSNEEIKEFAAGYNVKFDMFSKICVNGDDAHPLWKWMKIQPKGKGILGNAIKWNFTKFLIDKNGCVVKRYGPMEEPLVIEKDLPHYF

Turning to `COc1ccc(OC)c(C[C@H](C)N)c1`, the max response was -1.24% in assay [1] and 4.2% with KB-3-1. Further, the Potency result with astro was “inactive”.

With `CCCSc1cc(OC)c(CCN)cc1OC`, the values for the Potency (in assay [2]; with KB-3-1; with astro) were 20 µM (active), 17.8 µM (active) and 31.6 µM (active), respectively.

On to `COC(=O)c1ccccc1C(=O)OC`, for which the figures for the max response (in assay [1]; with KB-3-1) were -14.6% and 3.72%, respectively. Moreover, the Potency entry in assay [2] was “inactive”.

Take `CCOc1cc(C=O)ccc1O`: the max response in assay [1] was -3.19%; in the assay on KB-3-1, -13%. In addition, the Potency result (in assay [2]; with astro) was “inactive” in each case.

With `CN(C)CCO`, the max response is 29.8% in assay [1] and -9.6% in the assay with KB-3-1. Further, the Potency result (in assay [2]; in the assay on astro) was “inactive” throughout.

As for `CC(C)C[C@H]1C(=O)N2CCC[C@H]2[C@]2(O)O[C@](NC(=O)[C@@H]3C[C@@H]4c5cccc6[nH]cc(c56)C[C@H]4N(C)C3)(C(C)C)C(=O)N12`, the Potency result in assay [3] was “inactive”. The max response in the assay on KB-3-1 was -14.2%.

Turning to `C[C@H]1[C@H]2Cc3ccc(O)cc3[C@]1(C)CCN2CCc1ccccc1`, in the assay with KB-3-1, the max response is -3.9%.

In the case of `Oc1cc[c]([Hg][Cl])cc1`, the Potency in assay [1] was 3.55 µM (active) and 2.82 µM (active); in assay [2], 5.8 µM (active) and 6.51 µM (active); in the assay on KB-3-1, 6.51 µM (active); in the assay with astro it was 3.16 µM (active) and 5.62 µM (active).

With `C=CCC1([C@@H](C)CCC)C(=O)NC(=O)NC1=O`, the results for the max response (in assay [1]; in the assay with KB-3-1) were 0.546% and -4.55%, respectively. The Potency result (in assay [2]; in the assay on astro) was “inactive” each time.

Turning to `O=P1(N(CCCl)CCCl)NC(OO)CCO1` (centres undefined), the max response was -1.64% in assay [1] and 2.7% in the assay on KB-3-1. The Potency entry (in assay [2]; in the assay on astro) was “inactive” in each case.

On to `Cc1nnc2n1-c1sc(Br)cc1C(c1ccccc1Cl)=NC2`, for which the max response was 6.14% in assay [1] and -25.2% in the assay on KB-3-1. The Potency entry in assay [3] and in assay [4] was “inactive” in each case.

Regarding `COc1cc(C[C@H](C)N)c(OC)cc1Br`, the max response was -8.52% in assay [1] and -6.95% in the assay on KB-3-1. Also, the Potency result (in assay [2]; in the assay with astro) was “inactive” throughout.

Consider `CN1CCN=C(c2ccccc2)c2cc(Cl)ccc21`, for which the max response in assay [1] is 0.139%; with KB-3-1, 8.16%. Besides, the Potency entry (in assay [2]; in the assay on astro) was “inactive” each time.
